From the supplement of paper PMC4466140

Molecular target: AgAbp1
Test: SPOT peptide array binding signal intensity (averaged, normalized) (arbitrary units (background-subtracted, floor 0; scale differs between SH3 domains)); higher = stronger binding of the SH3 domain to the peptide
How it was run: (§1)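 Binding signal is given in arbitrary units that differ between domains and is the normalized, background-subtracted spot intensity averaged across replicates. Each GST-SH3 fusion from one of four yeast species was made in E. coli BL21(DE3), purified on glutathione Sepharose and incubated at 10 μg/ml overnight at 4°C on cellulose-bound synthetic 15-mer peptides in which cysteines were replaced by serines. Detection used anti-GST antibody, an HRP anti-mouse secondary and luminol, followed by imaging and Genespotter quantification.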

Binder | SPOT peptide array binding signal intensity
RKLRTVPGVPLIHLT | 13

Molecular target: AgBbc1
Test: as above
How it was run: as §1

Binder | SPOT peptide array binding signal intensity
RKLRTVPGVPLIHLT | 40.8

Molecular target: AgBem1-D1
Test: as above
How it was run: as §1

Binder | SPOT peptide array binding signal intensity
RKLRTVPGVPLIHLT | 41

Molecular target: AgBzz1-D1
Test: as above
How it was run: as §1

Binder | SPOT peptide array binding signal intensity
RKLRTVPGVPLIHLT | 8

Molecular target: AgBzz1-D2
Test: as above
How it was run: as §1

Binder | SPOT peptide array binding signal intensity
RKLRTVPGVPLIHLT | 16

Molecular target: AgCyk3
Test: as above
How it was run: as §1

Binder | SPOT peptide array binding signal intensity
RKLRTVPGVPLIHLT | 0.5

Molecular target: AgFus1
Test: as above
How it was run: as §1

Binder | SPOT peptide array binding signal intensity
RKLRTVPGVPLIHLT | 53.5

Molecular target: AgHof1
Test: as above
How it was run: as §1

Binder | SPOT peptide array binding signal intensity
RKLRTVPGVPLIHLT | 34.5

Molecular target: AgHse1
Test: as above
How it was run: as §1

Binder | SPOT peptide array binding signal intensity
RKLRTVPGVPLIHLT | 19.5

Molecular target: AgLsb1
Test: as above
How it was run: as §1

Binder | SPOT peptide array binding signal intensity
RKLRTVPGVPLIHLT | 2

Molecular target: AgLsb4
Test: as above
How it was run: as §1

Binder | SPOT peptide array binding signal intensity
RKLRTVPGVPLIHLT | 18

Molecular target: AgMyo5
Test: as above
How it was run: as §1

Binder | SPOT peptide array binding signal intensity
RKLRTVPGVPLIHLT | ≤ 0

Molecular target: AgNbp2
Test: as above
How it was run: as §1

Binder | SPOT peptide array binding signal intensity
RKLRTVPGVPLIHLT | 934

Molecular target: AgRvs167
Test: as above
How it was run: as §1

Binder | SPOT peptide array binding signal intensity
RKLRTVPGVPLIHLT | 2

Molecular target: AgSho1
Test: as above
How it was run: as §1

Binder | SPOT peptide array binding signal intensity
RKLRTVPGVPLIHLT | ≤ 0

Molecular target: AgSla1-D1-D2
Test: as above
How it was run: as §1

Binder | SPOT peptide array binding signal intensity
RKLRTVPGVPLIHLT | ≤ 0

Molecular target: AgSla1-D3
Test: as above
How it was run: as §1

Binder | SPOT peptide array binding signal intensity
RKLRTVPGVPLIHLT | 0.25

Molecular target: CaAbp1-D1
Test: as above
How it was run: as §1

Binder | SPOT peptide array binding signal intensity
RKLRTVPGVPLIHLT | 224

Molecular target: CaAbp1-D2
Test: as above
How it was run: as §1

Binder | SPOT peptide array binding signal intensity
RKLRTVPGVPLIHLT | 83

Molecular target: CaBbc1
Test: as above
How it was run: as §1

Binder | SPOT peptide array binding signal intensity
RKLRTVPGVPLIHLT | 171

Molecular target: CaBem1-D1
Test: as above
How it was run: as §1

Binder | SPOT peptide array binding signal intensity
RKLRTVPGVPLIHLT | 1

Molecular target: CaBzz1-D1
Test: as above
How it was run: as §1

Binder | SPOT peptide array binding signal intensity
RKLRTVPGVPLIHLT | 104

Molecular target: CaBzz1-D2
Test: as above
How it was run: as §1

Binder | SPOT peptide array binding signal intensity
RKLRTVPGVPLIHLT | 90

Molecular target: CaCyk3
Test: as above
How it was run: as §1

Binder | SPOT peptide array binding signal intensity
RKLRTVPGVPLIHLT | 17

Molecular target: CaFus1
Test: as above
How it was run: as §1

Binder | SPOT peptide array binding signal intensity
RKLRTVPGVPLIHLT | 147

Molecular target: CaHof1
Test: as above
How it was run: as §1

Binder | SPOT peptide array binding signal intensity
RKLRTVPGVPLIHLT | 0.5

Molecular target: CaHse1
Test: as above
How it was run: as §1

Binder | SPOT peptide array binding signal intensity
RKLRTVPGVPLIHLT | 1.25

Molecular target: CaLsb1
Test: as above
How it was run: as §1

Binder | SPOT peptide array binding signal intensity
RKLRTVPGVPLIHLT | ≤ 0

Molecular target: CaLsb4
Test: as above
How it was run: as §1

Binder | SPOT peptide array binding signal intensity
RKLRTVPGVPLIHLT | 73

Molecular target: CaMyo5
Test: as above
How it was run: as §1

Binder | SPOT peptide array binding signal intensity
RKLRTVPGVPLIHLT | 0.25

Molecular target: CaNbp2
Test: as above
How it was run: as §1

Binder | SPOT peptide array binding signal intensity
RKLRTVPGVPLIHLT | 281

Molecular target: CaRvs167
Test: as above
How it was run: as §1

Binder | SPOT peptide array binding signal intensity
RKLRTVPGVPLIHLT | 24.3

Molecular target: CaRvs167-3
Test: as above
How it was run: as §1

Binder | SPOT peptide array binding signal intensity
RKLRTVPGVPLIHLT | 7.25

Molecular target: CaSho1
Test: as above
How it was run: as §1

Binder | SPOT peptide array binding signal intensity
RKLRTVPGVPLIHLT | 3.5

Molecular target: CaSla1-D1-D2
Test: as above
How it was run: as §1

Binder | SPOT peptide array binding signal intensity
RKLRTVPGVPLIHLT | 20

Molecular target: CaSla1-D3
Test: as above
How it was run: as §1

Binder | SPOT peptide array binding signal intensity
RKLRTVPGVPLIHLT | ≤ 0

Molecular target: ScAbp1
Test: as above
How it was run: as §1

Binder | SPOT peptide array binding signal intensity
RKLRTVPGVPLIHLT | 14
